From the supplement of paper PMC6089552
In all, about 3,200 compounds went through this assay and about 300 (9.4%) showed activity. Shown is part of a subset that was picked to be rich in actives.

Tested on: A673/TR/shEF
Test: cell viability (LOESS-normalised, relative to median of negative controls) (log2 ratio); higher = more viable cells (less compound effect), active = hit call of the paper (over 3 MAD below the median)
Settings: treatment time: 72 h
Outline: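 A673/TR/shEF Ewing sarcoma cells were plated at 1,500 per well in 384-well plates and cultured with or without doxycycline, added 24 h before compounds, to induce EWS-FLI1 shRNA knockdown. Library compounds at two or more concentrations, alongside DMSO controls, were applied for three days. Cell viability was measured by CellTiter-Glo luminescence on an Envision reader. Readings were LOESS-corrected per plate, divided by the median of negative controls and log2-transformed, and hits were wells lying at least three median absolute deviations from the median of all screened wells.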

[1] = 0.25 µM, library screen: screen1, EWS-FLI1 expression: high (no doxycycline)
[2] = 0.25 µM, library screen: screen1, EWS-FLI1 expression: low (doxycycline-induced shRNA knockdown)
[3] = 2.5 µM, library screen: screen1, EWS-FLI1 expression: high (no doxycycline)
[4] = 2.5 µM, library screen: screen1, EWS-FLI1 expression: low (doxycycline-induced shRNA knockdown)
[5] = 0.25 µM, library screen: screen2, EWS-FLI1 expression: high (no doxycycline)
[6] = 0.25 µM, library screen: screen2, EWS-FLI1 expression: low (doxycycline-induced shRNA knockdown)
[7] = 2.5 µM, library screen: screen2, EWS-FLI1 expression: high (no doxycycline)
[8] = 2.5 µM, library screen: screen2, EWS-FLI1 expression: low (doxycycline-induced shRNA knockdown)
[9] = 0.103 µM, library screen: screen3, EWS-FLI1 expression: high (no doxycycline)
[10] = 0.103 µM, library screen: screen3, EWS-FLI1 expression: low (doxycycline-induced shRNA knockdown)
[11] = 0.308 µM, library screen: screen3, EWS-FLI1 expression: high (no doxycycline)
[12] = 0.308 µM, library screen: screen3, EWS-FLI1 expression: low (doxycycline-induced shRNA knockdown)
[13] = 0.926 µM, library screen: screen3, EWS-FLI1 expression: high (no doxycycline)
[14] = 0.926 µM, library screen: screen3, EWS-FLI1 expression: low (doxycycline-induced shRNA knockdown)
[15] = 2.8 µM, library screen: screen3, EWS-FLI1 expression: high (no doxycycline)
[16] = 2.8 µM, library screen: screen3, EWS-FLI1 expression: low (doxycycline-induced shRNA knockdown)
[17] = 8.3 µM, library screen: screen3, EWS-FLI1 expression: high (no doxycycline)
[18] = 8.3 µM, library screen: screen3, EWS-FLI1 expression: low (doxycycline-induced shRNA knockdown)
[19] = 25 µM, library screen: screen3, EWS-FLI1 expression: high (no doxycycline)
[20] = 25 µM, library screen: screen3, EWS-FLI1 expression: low (doxycycline-induced shRNA knockdown)
[21] = 0.025 µM, library screen: screen1, EWS-FLI1 expression: high (no doxycycline)
[22] = 0.025 µM, library screen: screen1, EWS-FLI1 expression: low (doxycycline-induced shRNA knockdown)
[23] = 25 µM, library screen: screen1, EWS-FLI1 expression: high (no doxycycline)
[24] = 25 µM, library screen: screen1, EWS-FLI1 expression: low (doxycycline-induced shRNA knockdown)

Measured: cell viability (log2)

O=C(c1cc(-c2ccccc2)nc2ccccc12)N1CCN(c2ccccc2)CC1
inactive: [1] 0.112 | [2] 0.0402 | [3] 0.113 | [4] 0.188

O=C(c1cc(-c2ccccc2)nc2ccccc12)N1CCCC1
inactive: [1] 0.0657 | [2] 0.0915 | [3] 0.129 | [4] -0.0754

CC1CN(C(=O)c2cc(-c3ccccc3)nc3ccccc23)CC(C)O1 (centres undefined)
active: [1] -2.9 | [2] -2.55
inactive: [3] 0.0982 | [4] 0.0382

Cc1cccc(C)c1OCC(N)C(C)C (centres undefined)
inactive: [5] 0.0355 | [6] -0.033 | [7] 0.0196 | [8] 0.00962

COc1cccc2c1CCC1CC(=O)CC[C@]21C (some centres undefined)
inactive: [1] 0.0982 | [2] 0.0827 | [3] 0.058 | [4] 0.11

OC[C@@H](O)[C@@H](O)C(O)[C@H](O)[C@@H](O)CO (some centres undefined)
inactive: [1] 0.0348 | [2] 0.0046 | [3] 0.138 | [4] 0.018

C=CCc1ccccc1OCC(O)CNC(C)C (centres undefined)
inactive: [1] 0.0845 | [2] 0.135 | [6] 0.0871 | [3] 0.0928 | [4] 0.0547 | [7] 0.0869 | [8] 0.156
active: [5] -0.203

CC(C)NCC(O)COc1cccc2ccccc12 (centres undefined)
inactive: [1] 0.149 | [2] 0.0263 | [5] 0.19 | [6] 0.128 | [3] 0.146 | [4] -0.0491 | [7] 0.0197 | [8] 0.0681

CC(C)NC[C@H](O)COc1cccc2ccccc12
inactive: [5] 0.141 | [6] 0.0581 | [7] 0.131 | [8] 0.11

CN1[C@@H]2CC[C@@H]1CC(OC(c1ccccc1)c1ccccc1)C2 (some centres undefined)
inactive: [1] 0.132 | [2] 0.107 | [5] 0.135 | [6] 0.0858 | [3] 0.0835 | [4] 0.0797 | [7] 0.114 | [8] 0.0926

O=C(CCCCCCC(=O)Nc1ccccc1)NO
inactive: [9] 0.0138 | [10] 0.0808 | [5] 0.16 | [6] 0.101 | [11] 0.0409 | [12] 0.115 | [13] 0.0465 | [14] 0.156 | [7] 0.0836 | [8] 0.0743 | [15] -0.083 | [16] -0.944
active: [17] -1.12 | [18] -0.391 | [19] -2.67 | [20] -1.56

O=C(Cc1ccccc1)NO
inactive: [1] 0.111 | [2] 0.0668 | [3] 0.126 | [4] 0.0445

O=C(Nc1ccccc1)Nc1ccccc1
inactive: [1] -0.0389 | [2] 0.0106 | [3] 0.0741 | [4] -0.00546

Cc1c2oc3c(C)ccc(C(=O)NC4C(=O)NC(C(C)C)C(=O)N5CCCC5C(=O)N(C)CC(=O)N(C)C(C(C)C)C(=O)OC4C)c3nc-2c(C(=O)NC2C(=O)NC(C(C)C)C(=O)N3CCCC3C(=O)N(C)CC(=O)N(C)C(C(C)C)C(=O)OC2C)c(N)c1=O (centres undefined)
active: [1] -4.25 | [2] -4.25 | [3] -4.23 | [4] -4.26

COc1ccc(OC)c(CN2CCN(Cc3ccc([N+](=O)[O-])cc3)CC2)c1
inactive: [1] 0.0199 | [2] 0.014 | [3] -0.0107 | [4] 0.0533

O=C(O)c1cc2cc(Cl)ccc2[nH]1
inactive: [1] 0.0631 | [2] -0.00653 | [3] 0.106 | [4] 0.0362

O=C(O)c1cc2ccccc2[nH]1
inactive: [1] 0.123 | [2] 0.0929 | [3] 0.0969 | [4] 0.132

O=C(O)c1cc2cc(F)ccc2[nH]1
active: [5] -0.173
inactive: [1] 0.0776 | [2] -0.00933 | [6] 0.0925 | [3] 0.156 | [4] 0.00267 | [7] 0.154 | [8] 0.0908

Cn1cnnc1SCC(=O)N1c2ccccc2CCc2ccccc21
inactive: [1] 0.0935 | [2] 0.0627 | [3] 0.0921 | [4] 0.0613

O=C(O)Cc1ccc(O)c(O)c1
inactive: [5] 0.133 | [6] -0.00472 | [7] 0.0419 | [8] 0.108

N#C/C(=C\c1ccc(O)c(O)c1)C(=O)NCCc1ccccc1
inactive: [5] 0.142 | [6] 0.0983 | [7] 0.163 | [8] 0.0697

C[C@@H](NC(=O)/C(C#N)=C/c1ccc(O)c(O)c1)c1ccccc1
inactive: [5] 0.139 | [6] -0.0177 | [7] 0.152 | [8] 0.00798

N#C/C(=C\c1ccc(O)c(O)c1)C(=O)NCCCc1ccccc1
inactive: [5] 0.175 | [6] 0.0501 | [7] 0.049 | [8] 0.115

O=C(O)c1cc([N+](=O)[O-])ccc1NCCCc1ccccc1
inactive: [1] 0.00351 | [2] 0.0513 | [5] 0.0917 | [6] 0.092 | [3] -0.0108 | [4] 0.0086 | [7] 0.0503 | [8] 0.0316

C[C@H](NC(=O)/C(C#N)=C/c1ccc(O)c(O)c1)c1ccccc1
inactive: [5] 0.133 | [6] 0.0775 | [7] 0.118 | [8] 0.0876

N#C/C(=C\c1ccc(O)c(O)c1)C(=O)NCc1ccccc1
inactive: [21] 0.245 | [22] 0.0652 | [1] 0.23 | [2] 0.104 | [5] 0.0885 | [6] 0.0797 | [7] 0.253 | [8] 0.0805 | [24] -0.0381
active: [3] -0.573 | [4] -0.157 | [23] -0.423

CC(C)c1cc(/C=C(\C#N)C(=O)NCCCc2ccccc2)cc(C(C)C)c1O
inactive: [21] 0.249 | [22] 0.00192 | [1] 0.255 | [2] -0.0227 | [4] 0.113 | [24] 0.147
active: [3] -0.147 | [23] -0.351

N#C/C(=C\c1ccc(O)c(O)c1)C(=O)Nc1ccccc1
inactive: [21] 0.188 | [22] -0.0571 | [1] 0.155 | [2] 0.0428 | [5] 0.0861 | [6] 0.0194 | [4] 0.0541 | [7] 0.105 | [8] 0.00853 | [24] 0.0298
active: [3] -0.16 | [23] -0.692

CC(=O)O[C@H]1CC[C@@]2(C)C(CC[C@]3(C)C2C(=O)C=C2C4[C@@H](C)[C@H](C)CC[C@]4(C(=O)O)CC[C@]23C)C1(C)C (some centres undefined)
inactive: [1] 0.0834 | [2] -0.0467 | [3] 0.137 | [4] -0.0143

Cc1nnc(SCC(=O)N2c3cc(C)c(C)cc3-c3c(ssc3=S)C2(C)C)s1
inactive: [1] 0.0437 | [2] 0.1 | [3] 0.106 | [4] 0.371

COc1cc(CN2CCN(Cc3ccccc3Br)CC2)cc(OC)c1OC
inactive: [1] 0.141 | [2] 0.0128 | [3] 0.124 | [4] -0.0338

COCCCN1C(=O)C(=Cc2sccc2C)SC1=S
inactive: [1] 0.112 | [2] 0.0557 | [3] 0.117 | [4] -0.0013

CC1=C(C(=O)Nc2ccccc2Cl)C(c2ccc(F)cc2)NC(=S)N1 (centres undefined)
inactive: [1] 0.0751 | [2] -0.00334 | [3] 0.0684 | [4] -0.0806

CC(=O)CCC(=O)O
inactive: [1] 0.109 | [2] -0.0377 | [3] 0.149 | [4] 0.116

Nc1ccccc1C(=O)CC(N)C(=O)O (centres undefined)
inactive: [1] 0.119 | [2] 0.0475 | [3] 0.0296 | [4] 0.178

Clc1ccc(COC(Cn2ccnc2)c2ccc(Cl)cc2Cl)cc1 (centres undefined)
active: [19] -0.429
inactive: [9] -0.00584 | [10] 0.0214 | [1] 0.00613 | [2] -0.0476 | [11] 0.00202 | [12] -0.00564 | [13] 0.0175 | [14] 0.0368 | [3] 0.0561 | [4] 0.0348 | [15] -0.113 | [16] 0.0131 | [17] -0.0802 | [18] 0.0353 | [20] -0.0458

Clc1ccc(COC(Cn2ccnc2)c2ccc(Cl)cc2Cl)c(Cl)c1 (centres undefined)
inactive: [9] 0.0363 | [10] 0.054 | [1] 0.11 | [2] -0.0145 | [11] 0.0264 | [12] 0.0988 | [13] 0.0504 | [14] 0.0737 | [3] 0.143 | [4] 0.0636 | [15] 0.00663 | [16] 0.0754 | [17] -0.0261 | [18] 0.0596 | [19] -0.0834 | [20] 0.0583

Clc1ccc(CSC(Cn2ccnc2)c2ccc(Cl)cc2Cl)cc1 (centres undefined)
inactive: [1] 0.0547 | [2] -0.0713 | [3] 0.0724 | [4] -0.143

CSCCC(NC=O)C(=O)NC(CC(C)C)C(=O)NC(Cc1ccccc1)C(=O)O (centres undefined)
inactive: [1] 0.0125 | [2] 0.0891 | [3] 0.0974 | [4] 0.0808

Cn1cncc1[C@@](N)(c1ccc(Cl)cc1)c1ccc2c(c1)c(-c1cccc(Cl)c1)cc(=O)n2C
inactive: [9] -0.139 | [10] -0.0373 | [12] -0.0603 | [14] -0.0604
active: [11] -0.29 | [13] -0.324 | [15] -0.403 | [16] -0.128 | [17] -0.472 | [18] -0.135 | [19] -0.511 | [20] -0.303
